Experimental data published in PubChem BioAssay (NCI).
The panel holds about 79,000 compounds, 15% with a hit somewhere; the sample as a whole holds those more often. Activity calls are given as the source filed them. No stated cut-off is given here; in the data, active means growth inhibition above about 70%; inactive means the rest.

Key:
[1] = NCI Yeast Anticancer Drug Screen. Data for the rad50 strain (AID 155);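 further: 0% = growth of vehicle-only cultures of the same strain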; conditions: S. cerevisiae rad50 strain growth inhibition, active compounds read high
Outline: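 Compounds were tested on a yeast strain with an engineered DNA damage repair alteration; the reported value is growth inhibition normalised to vehicle treatment.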

[2] = NCI Yeast Anticancer Drug Screen. Data for the mec2-1 strain (AID 157); conditions: S. cerevisiae mec2-1 strain, active compounds read high
Outline: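 Strain: mec2-1 (DNA repair/cell cycle alteration). Compound exposure, then growth measured; inhibition expressed relative to vehicle.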

[3] = NCI Yeast Anticancer Drug Screen. Data for the sgs1 mgt1 strain (AID 161);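 further: 0% = growth of cultures given vehicle only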; conditions: S. cerevisiae sgs1 mgt1 strain, active compounds read high
Outline: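 Test agents were incubated with a DNA-repair-mutant yeast strain. Growth was then read and compared against vehicle-treated controls.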

[4] = NCI Yeast Anticancer Drug Screen. Data for the cln2 rad14 strain (AID 165);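 further: 0% = growth equal to vehicle treated cultures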; conditions: S. cerevisiae cln2 rad14 strain, active compounds read high
Outline: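 Compounds are applied to the cln2 rad14 yeast strain, and growth is then compared with that of vehicle-treated cultures to give inhibition.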

[5] = NCI Yeast Anticancer Drug Screen. Data for the bub3 strain (AID 167); conditions: S. cerevisiae bub3 mutant strain, active compounds read high
Outline: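 Growth of a checkpoint-deficient yeast mutant is measured after compound exposure. Values represent inhibition relative to vehicle.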

[6] = NCI Yeast Anticancer Drug Screen. Data for the mlh1 rad18 strain (AID 175); conditions: S. cerevisiae mlh1 rad18 strain growth inhibition, active compounds read high
Outline: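 Read-out is yeast growth inhibition, calculated against vehicle-only controls. The compound was applied to a strain engineered with DNA damage repair alterations.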

[7] = at 5.0 µM (retest, dose inferred, filed as 0.5)
[8] = at 50.0 µM (retest, dose inferred, filed as 5.0)

Measured: growth inhibition

CCOC(=O)C(=O)Nc1ccc(Cl)cc1Cl
inactive: [1]; [7] -12% | [1]; [8] -1% | [1]; at 50.0 µM -1.5% | [2]; [7] -12% | [2]; [8] -5% | [2]; at 50.0 µM -10.3% | [3]; [7] -1% | [3]; [8] -2% | [3]; at 50.0 µM -2.25% | [4]; [7] 14% | [4]; [8] 34% | [4]; at 50.0 µM -1.75% | [5]; [7] 10% | [5]; [8] -10% | [5]; at 50.0 µM 10.6% | [6]; [7] 1% | [6]; [8] 7% | [6]; at 50.0 µM 19.1%

O=[N+]([O-])c1cc(CN(CCO)CCO)c(O)c2ncccc12
active: [1]; [7] 99% | [1]; [8] 99% | [1]; at 50.0 µM 99.1% | [2]; [7] 98% | [2]; [8] 100% | [2]; at 50.0 µM 94% | [3]; [7] 96% | [3]; [8] 100% | [3]; at 50.0 µM 99% | [4]; [7] 97% | [4]; [8] 99% | [4]; at 50.0 µM 91.3% | [5]; [7] 95% | [5]; [8] 99% | [5]; at 50.0 µM 95.7% | [6]; [7] 96% | [6]; [8] 99% | [6]; at 50.0 µM 97.2%

Cc1ccc(SSCCCCCS(=O)O)cc1
active: [5]; [8] 88% | [5]; at 50.0 µM 84.4% | [6]; at 50.0 µM 77.5%
inactive: [1]; [7] 1% | [1]; [8] 24% | [1]; at 50.0 µM 49.5% | [2]; [7] 4% | [2]; [8] 60% | [2]; at 50.0 µM 23.1% | [3]; [7] 3% | [3]; [8] 54% | [3]; at 50.0 µM 42.9% | [4]; [7] -5% | [4]; [8] 34% | [4]; at 50.0 µM 58% | [5]; [7] 10% | [6]; [7] 6% | [6]; [8] 49%

c1ccc(CSc2nnc3c4ccccc4c4ccccc4c3n2)cc1
inactive: [1]; [7] -4% | [1]; [8] 5% | [1]; at 50.0 µM -22.6% | [2]; [7] 8% | [2]; [8] -22% | [2]; at 50.0 µM -19.7% | [3]; [7] 5% | [3]; [8] 5% | [3]; at 50.0 µM -5.3% | [4]; [7] -21% | [4]; [8] -12% | [4]; at 50.0 µM 29.4% | [5]; [7] 8% | [5]; [8] 13% | [5]; at 50.0 µM -9.25% | [6]; [7] 1% | [6]; [8] 3% | [6]; at 50.0 µM 42%

Cc1c2ccccc2c(CSC(=N)N)c2ccccc12
inactive: [1]; [7] 47% | [2]; [7] 22% | [3]; [7] 9% | [4]; [7] 26% | [6]; [7] 30%
active: [1]; [8] 99% | [1]; at 50.0 µM 99.5% | [2]; [8] 99% | [2]; at 50.0 µM 99.7% | [3]; [8] 98% | [3]; at 50.0 µM 99.5% | [4]; [8] 99% | [4]; at 50.0 µM 99.5% | [6]; [8] 99% | [6]; at 50.0 µM 99.7%

CCCCCCCN=C(N)c1ccc(C(=O)OCc2ccccc2)cc1
active: [1]; [8] 86% | [1]; at 50.0 µM 99.5% | [2]; [8] 76% | [2]; at 50.0 µM 99.8% | [3]; [8] 95% | [3]; at 50.0 µM 99.8% | [4]; [8] 80% | [4]; at 50.0 µM 99.4% | [6]; [8] 94% | [6]; at 50.0 µM 99.7%
inactive: [1]; [7] 1% | [2]; [7] -12% | [3]; [7] 5% | [4]; [7] -2% | [6]; [7] 6%

O=[N+]([O-])c1ccc(NCc2ccccc2)c([N+](=O)[O-])c1
inactive: [1]; [7] -8% | [1]; [8] 69% | [1]; at 50.0 µM 14.6% | [2]; [7] -16% | [2]; [8] 55% | [2]; at 50.0 µM 31.1% | [3]; [7] 4% | [3]; at 50.0 µM 60.6% | [4]; [7] -10% | [4]; [8] 62% | [4]; at 50.0 µM -166% | [5]; [7] 19% | [6]; [7] -2% | [6]; at 50.0 µM 68%
active: [3]; [8] 72% | [5]; [8] 86% | [5]; at 50.0 µM 72.7% | [6]; [8] 80%

c1ccc(CN2CCc3[nH]c4ccccc4c3C2)cc1
inactive: [1]; [7] -1% | [1]; [8] -3% | [1]; at 50.0 µM -1.9% | [2]; [7] -1% | [2]; [8] -2% | [2]; at 50.0 µM 17.1% | [3]; [7] -4% | [3]; [8] -1% | [3]; at 50.0 µM 7.8% | [4]; [7] -1% | [4]; [8] -7% | [4]; at 50.0 µM 33.5% | [6]; [7] -3% | [6]; [8] -1% | [6]; at 50.0 µM 18%

CC(=O)OC1(C)C(=C(Cl)Cl)C2c3ccccc3C1c1ccccc12 (stereo unspecified)
inactive: [1]; [7] 0% | [2]; [7] 19% | [3]; [7] 2% | [4]; [7] 7% | [4]; at 50.0 µM 64.4% | [5]; [7] -4% | [6]; [7] 10%
active: [1]; [8] 91% | [1]; at 50.0 µM 92.7% | [2]; [8] 88% | [2]; at 50.0 µM 82.2% | [3]; [8] 92% | [3]; at 50.0 µM 94.3% | [4]; [8] 89% | [5]; [8] 93% | [5]; at 50.0 µM 93.2% | [6]; [8] 91% | [6]; at 50.0 µM 93.8%

Cc1cc(N2C(=O)CSC2=S)ccc1Cl
active: [3]; at 50.0 µM 79.2%
inactive: [1]; [7] -3% | [1]; [8] 1% | [1]; at 50.0 µM 61.1% | [2]; [7] -4% | [2]; [8] -2% | [2]; at 50.0 µM 21.9% | [3]; [7] -2% | [3]; [8] 8% | [4]; [7] -2% | [4]; [8] -17% | [4]; at 50.0 µM 12.8% | [5]; [7] -6% | [5]; [8] -1% | [5]; at 50.0 µM 7.95% | [6]; [7] -6% | [6]; [8] 0% | [6]; at 50.0 µM 51.2%

S=C(N/N=C1\C=Cc2ccccc2C1)N/N=C1\C=Cc2ccccc2C1
inactive: [1]; [7] 0% | [1]; [8] 17% | [1]; at 50.0 µM 55.5% | [2]; [7] -4% | [2]; [8] 59% | [2]; at 50.0 µM 41.4% | [3]; [7] -7% | [3]; [8] 45% | [3]; at 50.0 µM 41.7% | [4]; [7] 2% | [4]; [8] 4% | [4]; at 50.0 µM 36.1% | [6]; [7] 18% | [6]; [8] 56%
active: [6]; at 50.0 µM 71%
